The values below come from the supplement of paper PMC8728848.

What all share (assay): glycan array binding signal (z-score within array); higher = stronger binding
Common to all, as to conditions: glycan notation: IUPAC condensed, linker removed

In assay [1] the target is Fuc(a1-2)Gal(b1-3)GalNAc(a1-3)[Fuc(a1-2)]Gal(b1-4)GlcNAc. The method, boiled down:
(§1)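 Arrays were curated from the Consortium for Functional Glycomics database, 3228 in total, and kept only where the protein sequence was available. Binding is expressed as a within-array Z-score. This score was averaged across arrays of the same protein sequence at different concentrations or buffers and across linkers, and negative values can be read as non-binding.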

The target of assay [2] is Fuc(a1-2)Gal(b1-4)GlcNAc(b1-2)Man(a1-3)[Fuc(a1-2)Gal(b1-4)GlcNAc(b1-2)Man(a1-6)]Man(b1-4)GlcNAc(b1-4)[Fuc(a1-6)]GlcNAc. In a few lines: as §1
For assay [3], the target named is Fuc(a1-2)Gal(b1-4)[Fuc(a1-3)]GlcNAc(b1-2)[Fuc(a1-2)Gal(b1-4)[Fuc(a1-3)]GlcNAc(b1-4)]Man(a1-3)[Fuc(a1-2)Gal(b1-4)[Fuc(a1-3)]GlcNAc(b1-2)Man(a1-6)]Man(b1-4)GlcNAc(b1-4)GlcNAc. The method, boiled down: as §1
Assay [4] deals with Fuc(a1-2)Gal(b1-4)[Fuc(a1-3)]GlcNAc(b1-3)Gal(b1-4)[Fuc(a1-3)]GlcNAc(b1-3)Gal(b1-4)[Fuc(a1-3)]GlcNAc. The method, boiled down: as §1
Assay [5] has as its target Fuc(a1-2)Gal6S(b1-3)GlcNAc6S. In a few lines: as §1
In assay [6] the target is Fuc(a1-2)[Gal(a1-3)]Gal(b1-4)GlcNAc(b1-2)Man. In a few lines: as §1
The target of another assay is Fuc(a1-3)GlcNAc. In a few lines: as §1
For assay [7], the target named is Fuc(a1-3)[Gal(b1-4)]GlcNAc. The method, boiled down:
as §1

The target of assay [8] is Fuc(a1-3)[GalNAc(b1-4)]GlcNAc. In a few lines: as §1
The target of assay [9] is Gal(a1-3)Gal(b1-3)[Fuc(a1-4)]GlcNAc(b1-2)Man(a1-3)[Gal(a1-3)Gal(b1-3)[Fuc(a1-4)]GlcNAc(b1-2)Man(a1-6)]Man(b1-4)GlcNAc(b1-4)GlcNAc. In a few lines: as §1
The next assay addresses Gal(a1-3)Gal(b1-4)Glc. The method, boiled down: as §1
The target of assay [10] is Gal(a1-3)[Gal(a1-4)]Gal(b1-4)GlcNAc. In a few lines: as §1
Assay [11] concerns the target Gal(b1-3)GlcNAc(b1-6)Gal(b1-4)GlcNAc. In a few lines:
as §1

The target of assay [12] is Gal(b1-4)GlcNAc(b1-3)Gal(b1-3)GlcNAc. The method, boiled down: as §1
Assay [13] deals with Gal(b1-4)GlcNAc(b1-3)Gal(b1-4)GlcNAc(b1-2)Man(a1-3)[Gal(b1-4)GlcNAc(b1-3)Gal(b1-4)GlcNAc(b1-2)Man(a1-6)]Man(b1-4)GlcNAc(b1-4)GlcNAc. The method, boiled down:
as §1

Assay [14] addresses Gal(b1-4)GlcNAc(b1-3)Gal(b1-4)GlcNAc(b1-3)Gal(b1-4)GlcNAc. The method, boiled down:
as §1

Assay [15] has as its target Gal(b1-4)GlcNAc(b1-3)Gal(b1-4)GlcNAc(b1-3)Gal(b1-4)GlcNAc(b1-2)Man(a1-3)[Gal(b1-4)GlcNAc(b1-3)Gal(b1-4)GlcNAc(b1-3)Gal(b1-4)GlcNAc(b1-2)Man(a1-6)]Man(b1-4)GlcNAc(b1-4)GlcNAc. In a few lines:
as §1

The target of assay [16] is Gal(b1-4)GlcNAc(b1-3)Gal(b1-4)GlcNAc(b1-3)Gal(b1-4)GlcNAc(b1-3)Gal(b1-4)GlcNAc(b1-2)[Gal(b1-4)GlcNAc(b1-3)Gal(b1-4)GlcNAc(b1-3)Gal(b1-4)GlcNAc(b1-3)Gal(b1-4)GlcNAc(b1-6)]Man(a1-6)[Gal(b1-4)GlcNAc(b1-3)Gal(b1-4)GlcNAc(b1-3)Gal(b1-4)GlcNAc(b1-3)Gal(b1-4)GlcNAc(b1-2)Man(a1-3)]Man(b1-4)GlcNAc(b1-4)[Fuc(a1-6)]GlcNAc. In a few lines:
as §1

The target in assay [17] is Gal(b1-4)GlcNAc(b1-3)Gal(b1-4)GlcNAc(b1-3)Gal(b1-4)GlcNAc(b1-3)Gal(b1-4)GlcNAc(b1-3)Gal(b1-4)GlcNAc(b1-2)[Gal(b1-4)GlcNAc(b1-3)Gal(b1-4)GlcNAc(b1-3)Gal(b1-4)GlcNAc(b1-3)Gal(b1-4)GlcNAc(b1-3)Gal(b1-4)GlcNAc(b1-6)]Man(a1-6)[Gal(b1-4)GlcNAc(b1-3)Gal(b1-4)GlcNAc(b1-3)Gal(b1-4)GlcNAc(b1-3)Gal(b1-4)GlcNAc(b1-3)Gal(b1-4)GlcNAc(b1-2)Man(a1-3)]Man(b1-4)GlcNAc(b1-4)[Fuc(a1-6)]GlcNAc. In a few lines:
as §1

The target of assay [18] is Gal(b1-4)GlcNAc(b1-6)Gal(b1-4)GlcNAc. In a few lines:
as §1

The target in another assay is Gal3S(b1-3)GlcNAc. In a few lines: as §1
The target of the next assay is Gal3S6S(b1-4)GlcNAc6S. The method, boiled down: as §1

The sample as a whole holds a higher share of the strongest signals than the screen did.

B1: PX14379D-pdi-530-26-530 (Parabacteroides distasonis) (protein)
chain: DETVYDKLPADDFGQSTAELNALIGNSHNTMKKFWTEYMHLSECSGSMAVTPTRRGGDWYDGGQYREIYMHTWTSQTSRVKSAWKAATEAIGTCNEAIRKLQNSEILTEEEKAQDVADLRGVRAFWIYVMMDYWGNIPLLTEFHPTDKVFPGNSSRQEVFDWLIQEVEEIKDICPPATTENYGSFTQGAAYSLLAKLYLNAEAWGVTFSGNAYQKVIDNCDKVMAMGYILEPNWKDNFSVTNENSKEAILAATFSSSDTGNDGNVKNELHNNTLHYKDYLSLGITASGTWNGICAQPEYVRLFDEEDARLDGTFLTGLMIDKSTGKPIMTDHNNELNHTIDVNMIPGMEYDGTNWSAVEQHDGARCFKWEFASDLTSSMGNDFHIFRLADIYLMKAEALLRGGGSVSEATALVNTIRERGYGNSDHNYATVTLKEVQLERRLELAWEVYSRQDDIRFGCFTTGMWPQSNCERKADDYLKLLPVSQDAWQVNPNLKQNPGYAAFSK
In the case of B1, the “glycan array binding signal (z-score)” value was -1.42 in [1]; -0.233 in assay [2]; -0.436 in assay [3]; 2.52 in [4]; 2.88 in [5]; 1.09 in assay [6]. Also, the “glycan array binding signal (z-score)” value with Fuc(a1-3)GlcNAc was -0.715; in [7] it was -0.689; in assay [8], -0.221; in assay [9], 2.48; with Gal(a1-3)Gal(b1-4)Glc, -0.838; in assay [10], 4.67. The “glycan array binding signal (z-score)” value in [11] is -1.22; in [12], -1.08; in assay [13] it was 2.97; in assay [14], -0.298; in [15], 1.92; in assay [16], 3.06. Moreover, the “glycan array binding signal (z-score)” value in assay [17] is 1.59; in assay [18], 0.063; with Gal3S(b1-3)GlcNAc, -0.593; in the assay with Gal3S6S(b1-4)GlcNAc6S it was 2.52.
